Measured values taken from PubChem BioAssay (NCI).
Compounds without any hit were thinned out: in the full panel of roughly 83,000, 20% have a hit.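 Results are percent growth after 48 hours of single-concentration exposure. 100 means growth as in untreated cells, lower positive values show inhibition; negative values down to -100 show cell death.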 A number with no mark means an inactive call. The source made the active and inactive calls.

The molecules below were run on A549/ATCC NSCLC (assay: NCI-60 one-dose screen, 48 h (100 = growth as untreated, 0 = no growth, -100 = all killed)). Conditions: 10 µM unless noted.
Description: Growth inhibition of the A549/ATCC human Non-Small Cell Lung tumor cell line is measured as a screen for anti-cancer activity. Cells are grown in 96 well plates and exposed to the test compound for 48 hours. Compounds are tested at a single concentration, which is 10^-5 M for most compounds. The reported endpoint is percent growth (GI% or GIPRCNT), where numbers from 0 - 100% represent growth inhibition, and numbers from -100% - 0 represent cell death. For example, a value of 40 represents 60% growth inhibition. A value of 0 means no net growth occurred over the course of the experiment. A value of -40 indicates 40% of cells at the beginning of the experiment died by the end of the experiment. A value of -100 means all cells are dead at the end of the experiment.
NCI-60 Human Tumor Cell Lines Screen was performed using the standard one-dose NCI protocol, which is described in more detail at https://dtp.cancer.gov/discovery_development/nci-60/default.htm.
Compounds with GIPRCNT values below 10 were considered active. Activity score was based on GIPRCNT using the following formula: […]
Score is 0 for GIPRCNT values of 100 or above, 50 for GIPRCNT values of 0, and 100 for GIPRCNT values of -100.

Question: N#CC1=C(c2ccc(Cl)cc2)Nc2c(c(-c3ccc(Cl)cc3)nn2-c2ccccc2)C12C(=O)Nc1ccc(Cl)cc12 (stereo not given) was tested. Which growth did it give?
Answer: 31%

Question: How did the growth turn out when O=S(=O)(NCCNc1nccc(-c2c(-c3cccc(F)c3)nc3occn23)n1)c1ccc(Br)cc1 was run?
Answer: 53.9%

Question: Which growth does the source give for COC(C(=O)[C@@H](O)[C@@H](C)O)[C@@H]1Cc2cc3cc(O[C@H]4C[C@@H](O[C@H]5C[C@@H](O)[C@H](O)C(C)O5)[C@H](O)C(C)O4)cc(O)c3c(O)c2C(=O)[C@H]1O[C@H]1C[C@@H](O[C@H]2C[C@@H](O[C@H]3C[C@@H](OC)[C@H](O)C(C)O3)[C@@H](O)C(C)O2)[C@H](O)C(C)O1 (stereo not given in full) here?
Answer: 19.2%

Question: With Clc1ccc2c(c1)N(c1ncnc3ccc(-c4cnc5[nH]ncc5c4)cc13)CC2 as the molecule, how does the growth read?
Answer: 6.23% (active)

Question: With CCS/C(Nc1ccccc1)=C(\C#N)C(=O)N/N=C/c1ccc(Cl)cc1Cl as the molecule, how does the growth read?
Answer: 38.3%

Question: Which growth does the source give for C#CCOc1ccc2ncnc(Nc3cccc(NC(=O)C=C)c3)c2c1 here?
Answer: 56.4%

Question: N#C/C(=C\c1ccc(Br)cc1)n1nnc2ccc(F)cc21 was tested. Which growth did it give?
Answer: 16.6%

Question: Which growth does the source give for COC(=O)c1n[nH]c2ccc3nc(-c4cn[nH]c4C(F)(F)F)c4c(c3c12)CCCC4 here?
Answer: 39%

Question: O=C(O)CCCN1C(=O)/C(=C/C(Cl)=C/c2ccccc2)SC1=S was tested. Which growth did it give?
Answer: 65%

Question: How did the growth turn out when COc1ccc(-c2nc3c(c(-c4ccccc4)nn3-c3ccccc3)c(-c3ccc(N4CCN(C)CC4)cc3)c2C#N)cc1 was run?
Answer: 89.3%

Question: With CC/C(=C(/c1ccc(Cl)cc1)c1ccc(OCCN2CCCC2)cc1)c1ccc(OC)cc1 as the molecule, how does the growth read?
Answer: 61.9%

Question: How did the growth turn out when COc1cc2oc(-c3cccc(NC(=O)c4cccc(Br)c4)c3)cc(=O)c2c(OC)c1OC was run?
Answer: 49.3%

Question: For CN(Cc1ccc(C(F)(F)F)cc1)CC(O)C(=O)Nc1ccc(Cl)cc1 (stereo not given), which growth is on record?
Answer: 19.6%

Question: Cn1cc(-c2nc(-c3c[nH]c4ccncc34)cs2)c2ccccc21 was tested. Which growth did it give?
Answer: 42.1%

Question: With CC(C)(C)n1cc(-c2ccnc(NCCCNS(=O)(=O)c3ccc(F)cc3)c2)c(-c2cccc(F)c2)n1 as the molecule, how does the growth read?
Answer: 43.5%

Question: COC(=O)c1c2c(c[n+]([O-])c1C)C(=O)C(NCc1ccccc1)=CC2=O was tested. Which growth did it give?
Answer: -19.8% (active)

Question: For O=C(CSc1nc2ccc([N+](=O)[O-])cc2[nH]1)Nc1cccc(C(F)(F)F)c1, which growth is on record?
Answer: 23.2%

Question: How did the growth turn out when Cc1ccc(/C=C2\CN(C(=O)OC(C)(C)C)C/C(=C\c3ccc(C)cc3)C2=O)cc1 was run?
Answer: 81.5%

Question: How did the growth turn out when CCCCC[C@@H]1Cc2cc(O)c(C(=O)O)c3c2[C@H](C[C@]2(OC[C@@H](CC(=O)[C@@](C)(CC)C(=O)OC)[C@@H]2C)O3)O1 was run?
Answer: 107%

Question: Which growth does the source give for O=C1/C(=C/c2ccc(F)cc2)COc2ccc(O)cc21 here?
Answer: 92.5%

Question: With CN(C)CC(=O)Nc1ccc2ncnc(Nc3ccc(Oc4cccc(C(F)(F)F)c4)c(Cl)c3)c2c1 as the molecule, how does the growth read?
Answer: 47.5%

Question: With Cc1nc2sc(C(=O)Nc3cccc(Cl)c3C)c(N)c2cc1C(=O)c1ccccc1 as the molecule, how does the growth read?
Answer: 19.9%

Question: For CN(C)CCCC1(c2ccc(F)cc2)OCc2cc(-c3cncc4ccccc34)ccc21 (stereo not given), which growth is on record?
Answer: 46.9%

Question: How did the growth turn out when CCOC(=O)c1cc2c(=O)oc3ccccc3c2oc1=O was run?
Answer: 105%

Question: N=C(N)c1ccc(-c2ccc(-c3ccc(Cl)cc3)s2)nc1 was tested. Which growth did it give?
Answer: -30.8% (active)

Question: Which growth does the source give for O=C1/C(=C/c2ccc(F)cc2)COc2ccc(O)c(O)c21 here?
Answer: 47.4%

Question: With O=C1Nc2ccccc2/C1=C\c1nc(-c2ccccc2F)n2ccccc12 as the molecule, how does the growth read?
Answer: 26.5%

Question: For CCN(CC)C(=S)SC(SC(=S)N(CC)CC)C(=O)c1nnn(-c2ccc([N+](=O)[O-])cc2)c1C, which growth is on record?
Answer: 95.9%

Question: For Cc1ccc2c3c(c(=O)[nH]c2c1)C1(C(C#N)=C(N)O3)c2cc(Br)ccc2-c2ccc(Br)cc21, which growth is on record?
Answer: -42.4% (active)

Question: With O=C1Nc2ccccc2/C1=C\c1nc(-c2ccccc2)n2ccccc12 as the molecule, how does the growth read?
Answer: 92.7%

Question: For O=C1c2cccnc2C(=O)c2c1c(C(=O)NCCCN1CCCCC1)c1ccccn21, which growth is on record?
Answer: -42.9% (active)

Question: Which growth does the source give for O=C1c2c(c3c4ccccc4[nH]c3c3ccc4ccccc4c23)C(=O)N1CCN1CCCCC1 here?
Answer: 32.3%

Question: Which growth does the source give for Cc1cccc(N2CCN(CC(O)COc3ccc(Cl)cc3)CC2)c1 (stereo not given) here?
Answer: 117%

Question: O=S(=O)(NCCCNc1nccc(-c2c(-c3ccc(F)c(O)c3)nc3occn23)n1)c1ccccc1 was tested. Which growth did it give?
Answer: 88.1%

Question: CCCc1cc(NC)nc(S(=O)(=O)CC)n1 was tested. Which growth did it give?
Answer: 105%

Question: With O=C(Nc1nn(-c2ccc(Cl)cc2Cl)nc1-c1ccccc1)c1ccccc1 as the molecule, how does the growth read?
Answer: 94.7%

Question: With O=C(Cc1ccccc1)Nc1nc(O)c(/C=C2\C(=O)C=Cc3ccccc32)s1 as the molecule, how does the growth read?
Answer: 101%

Question: C1=CN2CC(c3ccccc3)=NNC2c2ccccc21 (stereo not given) was tested. Which growth did it give?
Answer: 95.1%

Question: Which growth does the source give for O=C(O)/C(=C\c1ccc(Cl)cc1)c1ccc(Cl)cc1 here?
Answer: 88.5%

Question: Which growth does the source give for Cc1ccc(-c2nc(N3CCNCC3)c3oc(-c4ccccc4)nc3n2)cc1 here?
Answer: 3.88% (active)
